The results in this text go back to paper PMC11006913.

What all share (assay): PBM; 200 nM protein, PBS
Holding throughout (conditions): dsDNA, one strand shown

Assay [1] has as its target HESX1 (Homo sapiens, UniProt Q9UBX0 95-180, R165K).
For assay [2], the target named is HOXB4 (Homo sapiens, UniProt P17483 148-234).
The target of assay [3] is HESX1 (Homo sapiens, UniProt Q9UBX0 95-180).
In assay [4] the target is HOXB4 (Homo sapiens, UniProt P17483 148-234, V174I).
Assay [5] has as its target HESX1 (Homo sapiens, UniProt Q9UBX0 95-180, P111T).
In another assay the target is HOXA4 (Homo sapiens, UniProt Q00056 201-287, R217L).
Assay [6] deals with ALX3 (Homo sapiens, UniProt O95076 139-225, N203Q).
Assay [7] deals with HESX1 (Homo sapiens, UniProt Q9UBX0 95-180, R109Q).
Assay [8] addresses HESX1 (Homo sapiens, UniProt Q9UBX0 95-180, F115L).
In assay [9] the target is SHOX (Homo sapiens, UniProt O15266 103-189).
For assay [10], the target named is ALX1 (Homo sapiens, UniProt Q15699 118-204, L144V).
For assay [11], the target named is SHOX (Homo sapiens, UniProt O15266 103-189, R173C).
Assay [12] deals with ALX1 (Homo sapiens, UniProt Q15699 118-204, L144R).
In assay [13] the target is ALX3 (Homo sapiens, UniProt O95076 139-225).
Assay [14] deals with PROP1 (Homo sapiens, UniProt O75360 56-141).
Assay [15] deals with PROP1 (Homo sapiens, UniProt O75360 56-141, R99H).
The target of assay [16] is ALX3 (Homo sapiens, UniProt O95076 139-225, L168Q).
Assay [17] addresses ALX3 (Homo sapiens, UniProt O95076 139-225, L168V).
Assay [18] addresses PROP1 (Homo sapiens, UniProt O75360 56-141, F88S).
The target of assay [19] is ALX3 (Homo sapiens, UniProt O95076 139-225, N203S).
Chain of ALX3 (Homo sapiens, UniProt O95076 139-225, N203S) (O95076 139-225 N203S): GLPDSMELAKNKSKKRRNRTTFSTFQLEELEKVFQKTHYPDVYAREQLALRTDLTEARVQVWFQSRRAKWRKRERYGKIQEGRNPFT

Chain of ALX3 (Homo sapiens, UniProt O95076 139-225) (O95076 139-225): as the sequence (O95076 139-225 N203S) above, with S65N counted along it
Chain of ALX1 (Homo sapiens, UniProt Q15699 118-204, L144R) (Q15699 118-204 L144R): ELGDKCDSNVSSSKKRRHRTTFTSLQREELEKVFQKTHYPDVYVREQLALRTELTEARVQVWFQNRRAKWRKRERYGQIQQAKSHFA
Chain of HOXB4 (Homo sapiens, UniProt P17483 148-234, V174I) (P17483 148-234 V174I): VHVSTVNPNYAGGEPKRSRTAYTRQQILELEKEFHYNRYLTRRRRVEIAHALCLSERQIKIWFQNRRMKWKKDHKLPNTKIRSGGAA
Chain of PROP1 (Homo sapiens, UniProt O75360 56-141, R99H) (O75360 56-141 R99H): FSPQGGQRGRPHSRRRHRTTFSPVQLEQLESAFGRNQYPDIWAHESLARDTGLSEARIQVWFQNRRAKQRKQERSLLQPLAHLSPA
Chain of PROP1 (Homo sapiens, UniProt O75360 56-141, F88S) (O75360 56-141 F88S): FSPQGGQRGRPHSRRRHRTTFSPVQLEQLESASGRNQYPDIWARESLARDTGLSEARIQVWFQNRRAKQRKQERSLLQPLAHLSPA
Chain of HOXA4 (Q00056 201-287 R217L): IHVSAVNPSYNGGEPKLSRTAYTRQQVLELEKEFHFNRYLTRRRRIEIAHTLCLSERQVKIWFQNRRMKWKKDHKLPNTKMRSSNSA
Chain of SHOX (Homo sapiens, UniProt O15266 103-189) (O15266 103-189): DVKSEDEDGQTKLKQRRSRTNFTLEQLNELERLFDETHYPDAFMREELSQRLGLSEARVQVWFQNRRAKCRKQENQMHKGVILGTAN
Chain of SHOX (Homo sapiens, UniProt O15266 103-189, R173C) (O15266 103-189 R173C): as the sequence (O15266 103-189) above, with R71C counted along it
Chain of ALX3 (Homo sapiens, UniProt O95076 139-225, L168V) (O95076 139-225 L168V): as the sequence (O95076 139-225 N203S) above, with L30V, S65N counted along it
Chain of ALX3 (Homo sapiens, UniProt O95076 139-225, L168Q) (O95076 139-225 L168Q): as the sequence (O95076 139-225 N203S) above, with L30Q, S65N counted along it
Chain of ALX3 (Homo sapiens, UniProt O95076 139-225, N203Q) (O95076 139-225 N203Q): as the sequence (O95076 139-225 N203S) above, with S65Q counted along it
Chain of HESX1 (Homo sapiens, UniProt Q9UBX0 95-180, R165K) (Q9UBX0 95-180 R165K): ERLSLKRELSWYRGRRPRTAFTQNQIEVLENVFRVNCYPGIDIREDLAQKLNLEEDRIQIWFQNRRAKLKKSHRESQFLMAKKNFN
Chain of HESX1 (Homo sapiens, UniProt Q9UBX0 95-180, R109Q) (Q9UBX0 95-180 R109Q): as the sequence (Q9UBX0 95-180 R165K) above, with R15Q, K71R counted along it
Chain of ALX1 (Homo sapiens, UniProt Q15699 118-204, L144V) (Q15699 118-204 L144V): as the sequence (Q15699 118-204 L144R) above, with R27V counted along it
Chain of HOXB4 (Homo sapiens, UniProt P17483 148-234) (P17483 148-234): as the sequence (P17483 148-234 V174I) above, with I27V counted along it
Chain of PROP1 (Homo sapiens, UniProt O75360 56-141) (O75360 56-141): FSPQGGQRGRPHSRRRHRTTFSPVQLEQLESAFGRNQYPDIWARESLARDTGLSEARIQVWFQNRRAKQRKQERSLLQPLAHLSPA
Chain of HESX1 (Homo sapiens, UniProt Q9UBX0 95-180, P111T) (Q9UBX0 95-180 P111T): as the sequence (Q9UBX0 95-180 R165K) above, with P17T, K71R counted along it
Chain of HESX1 (Homo sapiens, UniProt Q9UBX0 95-180, F115L) (Q9UBX0 95-180 F115L): as the sequence (Q9UBX0 95-180 R165K) above, with F21L, K71R counted along it
Chain of HESX1 (Homo sapiens, UniProt Q9UBX0 95-180) (Q9UBX0 95-180): as the sequence (Q9UBX0 95-180 R165K) above, with K71R counted along it

TATTAGAA: the binding signal was 8 upbm affinity estimate (log intensity, higher = more binding, comparable within an allelic series) with HESX1 [1]; 10.9 upbm affinity estimate (log intensity, higher = more binding, comparable within an allelic series) with HOXB4 [2]; 8.34 upbm affinity estimate (log intensity, higher = more binding, comparable within an allelic series) in the assay with HESX1 [3]; 11 upbm affinity estimate (log intensity, higher = more binding, comparable within an allelic series) with HOXB4 [4]; 7.87 upbm affinity estimate (log intensity, higher = more binding, comparable within an allelic series) with HESX1 [5].

ATTAATAG: the binding signal in the assay with HESX1 [1] is 10.6 upbm affinity estimate (log intensity, higher = more binding, comparable within an allelic series); with HOXB4 [2], 13 upbm affinity estimate (log intensity, higher = more binding, comparable within an allelic series); in the assay with HESX1 [3], 10.6 upbm affinity estimate (log intensity, higher = more binding, comparable within an allelic series); with HOXA4 it was 12 upbm affinity estimate (log intensity, higher = more binding, comparable within an allelic series); with HOXB4 [4], 13.7 upbm affinity estimate (log intensity, higher = more binding, comparable within an allelic series); with ALX3 [6], 8.58 upbm affinity estimate (log intensity, higher = more binding, comparable within an allelic series). For the same sequence, the binding signal in the assay with HESX1 [7] is 8.2 upbm affinity estimate (log intensity, higher = more binding, comparable within an allelic series); in the assay with HESX1 [5], 9.29 upbm affinity estimate (log intensity, higher = more binding, comparable within an allelic series); in the assay with HESX1 [8], 7.97 upbm affinity estimate (log intensity, higher = more binding, comparable within an allelic series).

On to CCCTACGG, for which the binding signal was 6.51 upbm affinity estimate (log intensity, higher = more binding, comparable within an allelic series) with HESX1 [1]; 7.88 upbm affinity estimate (log intensity, higher = more binding, comparable within an allelic series) with HOXB4 [2]; 6.45 upbm affinity estimate (log intensity, higher = more binding, comparable within an allelic series) with HESX1 [3]; 9.8 upbm affinity estimate (log intensity, higher = more binding, comparable within an allelic series) with HOXA4; 7.93 upbm affinity estimate (log intensity, higher = more binding, comparable within an allelic series) in the assay with HOXB4 [4]; 6.54 upbm affinity estimate (log intensity, higher = more binding, comparable within an allelic series) with HESX1 [7]. Further, the binding signal is 6.48 upbm affinity estimate (log intensity, higher = more binding, comparable within an allelic series) with HESX1 [5] and 6.43 upbm affinity estimate (log intensity, higher = more binding, comparable within an allelic series) with HESX1 [8].

In the case of ACTAATTG, the binding signal was 13 upbm affinity estimate (log intensity, higher = more binding, comparable within an allelic series) with HESX1 [1]; 13.1 upbm affinity estimate (log intensity, higher = more binding, comparable within an allelic series) with HOXB4 [2]; 12.3 upbm affinity estimate (log intensity, higher = more binding, comparable within an allelic series) in the assay with SHOX [9]; 13 upbm affinity estimate (log intensity, higher = more binding, comparable within an allelic series) with HESX1 [3]; 11.8 upbm affinity estimate (log intensity, higher = more binding, comparable within an allelic series) with HOXA4; 13.8 upbm affinity estimate (log intensity, higher = more binding, comparable within an allelic series) with HOXB4 [4]. Also, the binding signal is 11.9 upbm affinity estimate (log intensity, higher = more binding, comparable within an allelic series) with ALX1 [10]; 8.32 upbm affinity estimate (log intensity, higher = more binding, comparable within an allelic series) with ALX3 [6]; 9.68 upbm affinity estimate (log intensity, higher = more binding, comparable within an allelic series) with SHOX [11]; 11.5 upbm affinity estimate (log intensity, higher = more binding, comparable within an allelic series) with ALX1 [12]; 12.5 upbm affinity estimate (log intensity, higher = more binding, comparable within an allelic series) with ALX3 [13]; 11.5 upbm affinity estimate (log intensity, higher = more binding, comparable within an allelic series) with PROP1 [14]. The binding signal is 9.82 upbm affinity estimate (log intensity, higher = more binding, comparable within an allelic series) with HESX1 [7]; 11.9 upbm affinity estimate (log intensity, higher = more binding, comparable within an allelic series) with PROP1 [15]; 10.8 upbm affinity estimate (log intensity, higher = more binding, comparable within an allelic series) with ALX3 [16]; 11.6 upbm affinity estimate (log intensity, higher = more binding, comparable within an allelic series) with HESX1 [5]; 10.2 upbm affinity estimate (log intensity, higher = more binding, comparable within an allelic series) with ALX3 [17]; 7.65 upbm affinity estimate (log intensity, higher = more binding, comparable within an allelic series) in the assay with PROP1 [18]. Besides, the binding signal with HESX1 [8] is 7.98 upbm affinity estimate (log intensity, higher = more binding, comparable within an allelic series); with ALX3 [19] it was 8.46 upbm affinity estimate (log intensity, higher = more binding, comparable within an allelic series).

Regarding CAATTATG, the binding signal was 12.7 upbm affinity estimate (log intensity, higher = more binding, comparable within an allelic series) with HESX1 [1]; 13 upbm affinity estimate (log intensity, higher = more binding, comparable within an allelic series) with HOXB4 [2]; 12.1 upbm affinity estimate (log intensity, higher = more binding, comparable within an allelic series) with SHOX [9]; 12.9 upbm affinity estimate (log intensity, higher = more binding, comparable within an allelic series) in the assay with HESX1 [3]; 13.6 upbm affinity estimate (log intensity, higher = more binding, comparable within an allelic series) with HOXB4 [4]; 11.7 upbm affinity estimate (log intensity, higher = more binding, comparable within an allelic series) in the assay with ALX1 [10]. In addition, the binding signal with ALX3 [6] is 8.45 upbm affinity estimate (log intensity, higher = more binding, comparable within an allelic series); in the assay with SHOX [11] it was 9.62 upbm affinity estimate (log intensity, higher = more binding, comparable within an allelic series); with ALX1 [12], 11.4 upbm affinity estimate (log intensity, higher = more binding, comparable within an allelic series); with ALX3 [13], 12.4 upbm affinity estimate (log intensity, higher = more binding, comparable within an allelic series); in the assay with PROP1 [14], 11.5 upbm affinity estimate (log intensity, higher = more binding, comparable within an allelic series); with HESX1 [7] it was 9.11 upbm affinity estimate (log intensity, higher = more binding, comparable within an allelic series). For the same sequence, the binding signal in the assay with PROP1 [15] was 11.5 upbm affinity estimate (log intensity, higher = more binding, comparable within an allelic series); with ALX3 [16] it was 10.5 upbm affinity estimate (log intensity, higher = more binding, comparable within an allelic series); in the assay with HESX1 [5] it was 11.2 upbm affinity estimate (log intensity, higher = more binding, comparable within an allelic series); with ALX3 [17], 9.96 upbm affinity estimate (log intensity, higher = more binding, comparable within an allelic series); with PROP1 [18] it was 7.66 upbm affinity estimate (log intensity, higher = more binding, comparable within an allelic series); with HESX1 [8] it was 7.82 upbm affinity estimate (log intensity, higher = more binding, comparable within an allelic series). Moreover, the binding signal with ALX3 [19] is 8.59 upbm affinity estimate (log intensity, higher = more binding, comparable within an allelic series).

As for CCAATTAA, the binding signal is 13.6 upbm affinity estimate (log intensity, higher = more binding, comparable within an allelic series) in the assay with HESX1 [1]; 13 upbm affinity estimate (log intensity, higher = more binding, comparable within an allelic series) in the assay with HOXB4 [2]; 12.7 upbm affinity estimate (log intensity, higher = more binding, comparable within an allelic series) in the assay with SHOX [9]; 13.5 upbm affinity estimate (log intensity, higher = more binding, comparable within an allelic series) in the assay with HESX1 [3]; 12 upbm affinity estimate (log intensity, higher = more binding, comparable within an allelic series) in the assay with HOXA4; 13.7 upbm affinity estimate (log intensity, higher = more binding, comparable within an allelic series) in the assay with HOXB4 [4]. In addition, the binding signal is 12.2 upbm affinity estimate (log intensity, higher = more binding, comparable within an allelic series) with ALX1 [10]; 8.51 upbm affinity estimate (log intensity, higher = more binding, comparable within an allelic series) with ALX3 [6]; 10.3 upbm affinity estimate (log intensity, higher = more binding, comparable within an allelic series) with SHOX [11]; 11.9 upbm affinity estimate (log intensity, higher = more binding, comparable within an allelic series) with ALX1 [12]; 12.9 upbm affinity estimate (log intensity, higher = more binding, comparable within an allelic series) with ALX3 [13]; 12 upbm affinity estimate (log intensity, higher = more binding, comparable within an allelic series) in the assay with PROP1 [14]. Besides, the binding signal was 10.8 upbm affinity estimate (log intensity, higher = more binding, comparable within an allelic series) with HESX1 [7]; 12.2 upbm affinity estimate (log intensity, higher = more binding, comparable within an allelic series) with PROP1 [15]; 11.2 upbm affinity estimate (log intensity, higher = more binding, comparable within an allelic series) with ALX3 [16]; 12.2 upbm affinity estimate (log intensity, higher = more binding, comparable within an allelic series) with HESX1 [5]; 10.8 upbm affinity estimate (log intensity, higher = more binding, comparable within an allelic series) with ALX3 [17]; 7.84 upbm affinity estimate (log intensity, higher = more binding, comparable within an allelic series) in the assay with PROP1 [18]. Moreover, the binding signal with HESX1 [8] is 8.43 upbm affinity estimate (log intensity, higher = more binding, comparable within an allelic series); with ALX3 [19], 8.7 upbm affinity estimate (log intensity, higher = more binding, comparable within an allelic series).
